About 2,000 (36%) of roughly 5,500 compounds were called active. Not shown: some 18% with an inconclusive outcome. No stated cut-off is given here; in the data, active means normalized growth mostly below about 0.91 (no sharp cut-off); inconclusive means no clear call, values can overlap the other calls; inactive means mostly above about 0.92. Some of the results follow.
Experiment: chemical genetic growth profiling, strain panel (AID 1159580);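 further: tested at 20 µM; growth read once vehicle control cultures reached saturation at 30 °C; 1 = growth at the plate median or of vehicle wells; lower values mean less growth of the strain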
Details: growth OD

Measured: normalized growth

CCN1C[C@]2(C)CC[C@H](OC)[C@]34C2[C@H](O)[C@]2(OCO[C@@]25C[C@H](OC)[C@H]2C[C@]3(O)C5[C@H]2O)C14
inactive: S. cerevisiae deletion strains, locus YAL013W, strain DEP1, hits give low values 0.998 | S. cerevisiae deletion strains, locus YBR021W, strain FUR4, hits give low values 1.01 | S. cerevisiae deletion strains, locus YBR229C, strain ROT2, hits give low values 1.01 | S. cerevisiae deletion strains, locus YCL029C, strain bik1, hits give low values 1.01 | S. cerevisiae deletion strains, locus YDL035C, strain GPR1, hits give low values 1.03 | S. cerevisiae deletion strains, locus YDL074C, strain BRE1, hits give low values 1.04 | S. cerevisiae deletion strains, locus YDL101C, strain DUN1, hits give low values 1.01 | S. cerevisiae deletion strains, locus YDL134C, strain PPH21, hits give low values 1.01 | S. cerevisiae deletion strains, locus YDL185W, strain tfp1, hits give low values 1 | S. cerevisiae deletion strains, locus YDL192W, strain arf1, hits give low values 1.01 | S. cerevisiae deletion strains, locus YDR101C, strain arx1, hits give low values 0.995 | S. cerevisiae deletion strains, locus YDR150W, strain NUM1, hits give low values 0.988 | S. cerevisiae deletion strains, locus YDR162C, strain NBP2, hits give low values 0.992 | S. cerevisiae deletion strains, locus YDR318W, strain mcm21, hits give low values 1.01 | S. cerevisiae deletion strains, locus YDR388W, hits give low values 1.01 | S. cerevisiae deletion strains, locus YDR502C, strain sam2, hits give low values 0.998 | S. cerevisiae deletion strains, locus YEL061C, strain CIN8, hits give low values 0.994 | S. cerevisiae deletion strains, locus YER110C, hits give low values 1.01 | S. cerevisiae deletion strains, locus YER155C, strain BEM2, hits give low values 0.981 | S. cerevisiae deletion strains, locus YER167W, strain BCK2, hits give low values 1 | S. cerevisiae deletion strains, locus YGL078C, strain dbp3, hits give low values 0.998 | S. cerevisiae deletion strains, locus YGL086W, strain mad1, hits give low values 1 | S. cerevisiae deletion strains, locus YGL248W, strain PDE1, hits give low values 1 | S. cerevisiae deletion strains, locus YGR078C, strain PAC10, hits give low values 1.03 | S. cerevisiae deletion strains, locus YGR135W, strain pre9, hits give low values 1.01 | S. cerevisiae deletion strains, locus YGR229C, strain SMI1, hits give low values 0.999 | S. cerevisiae deletion strains, locus YGR252W, strain gcn5, hits give low values 1.02 | S. cerevisiae deletion strains, locus YHR030C, strain SLT2, hits give low values 0.999 | S. cerevisiae deletion strains, locus YHR079C, strain IRE1 (second series), hits give low values 1.01 | S. cerevisiae deletion strains, locus YHR094C, strain hxt1, hits give low values 1 | S. cerevisiae deletion strains, locus YHR129C, strain ARP1, hits give low values 1 | S. cerevisiae deletion strains, locus YHR200W, strain rpn10, hits give low values 1 | S. cerevisiae deletion strains, locus YIL066C, strain RNR3, hits give low values 1 | S. cerevisiae deletion strains, locus YIL073C, strain SPO22, hits give low values 1 | S. cerevisiae deletion strains, locus YIL125W, strain kgd1, hits give low values 1 | S. cerevisiae deletion strains, locus YIR030C, strain dcg1, hits give low values 1 | S. cerevisiae deletion strains, locus YJL095W, strain BCK1, hits give low values 1.04 | S. cerevisiae deletion strains, locus YJL134W, strain LCB3, hits give low values 0.999 | S. cerevisiae deletion strains, locus YJL168C, strain set2, hits give low values 1.01 | S. cerevisiae deletion strains, locus YJL187C, strain SWE1 (second series), hits give low values 1.01 | S. cerevisiae deletion strains, locus YJR043C, strain POL32, hits give low values 1.01 | S. cerevisiae deletion strains, locus YJR075W, strain HOC1, hits give low values 1 | S. cerevisiae deletion strains, locus YKL009W, strain mrt4, hits give low values 1.02 | S. cerevisiae deletion strains, locus YKL068W, hits give low values 0.991 | S. cerevisiae deletion strains, locus YKL085W, strain MDH1 (second series), hits give low values 0.999 | S. cerevisiae deletion strains, locus YKL085W, strain MDH1, hits give low values 0.999 | S. cerevisiae deletion strains, locus YKL190W, strain CNB1, hits give low values 0.967 | S. cerevisiae deletion strains, locus YKR001C, strain vps1, hits give low values 1.01 | S. cerevisiae deletion strains, locus YLR039C, strain RIC1, hits give low values 1.03 | S. cerevisiae deletion strains, locus YLR058C, strain SHM2, hits give low values 1.01 | S. cerevisiae deletion strains, locus YLR102C, strain apc9, hits give low values 1 | S. cerevisiae deletion strains, locus YLR262C, strain YPT6, hits give low values 1.03 | S. cerevisiae deletion strains, locus YLR268W, strain sec22, hits give low values 1.02 | S. cerevisiae deletion strains, locus YLR330W, strain CHS5, hits give low values 1.01 | S. cerevisiae deletion strains, locus YLR342W, strain FKS1 (second series), hits give low values 1.03 | S. cerevisiae deletion strains, locus YLR371W, strain rom2, hits give low values 1 | S. cerevisiae deletion strains, locus YLR418C, strain cdc73, hits give low values 1.04 | S. cerevisiae deletion strains, locus YML016C, strain PPZ1, hits give low values 1 | S. cerevisiae deletion strains, locus YML032C, strain rad52, hits give low values 1 | S. cerevisiae deletion strains, locus YML124C, strain tub3, hits give low values 1 | S. cerevisiae deletion strains, locus YMR078C, strain ctf18, hits give low values 1.01 | S. cerevisiae deletion strains, locus YMR223W, strain ubp8, hits give low values 0.998 | S. cerevisiae deletion strains, locus YMR263W, strain SAP30, hits give low values 0.998 | S. cerevisiae deletion strains, locus YMR307W, strain GAS1, hits give low values 1.07 | S. cerevisiae deletion strains, locus YNL067W, strain RPL9B, hits give low values 0.995 | S. cerevisiae deletion strains, locus YNL128W, strain TEP1, hits give low values 1 | S. cerevisiae deletion strains, locus YNL153C, strain GIM3, hits give low values 1 | S. cerevisiae deletion strains, locus YNL233W, strain BNI4, hits give low values 1.01 | S. cerevisiae deletion strains, locus YNL250W, strain rad50, hits give low values 0.999 | S. cerevisiae deletion strains, locus YNL271C, strain bni1, hits give low values 1.01 | S. cerevisiae deletion strains, locus YNL298W, strain CLA4, hits give low values 1 | S. cerevisiae deletion strains, locus YNL307C, strain MCK1, hits give low values 1.02 | S. cerevisiae deletion strains, locus YNL322C, strain KRE1, hits give low values 1 | S. cerevisiae deletion strains, locus YNR052C, strain pop2, hits give low values 1.01 | S. cerevisiae deletion strains, locus YOL006C, strain TOP1, hits give low values 1.02 | S. cerevisiae deletion strains, locus YOL012C, strain htz1 1.33 | S. cerevisiae deletion strains, locus YOL147C, strain pex11, hits give low values 1.01 | S. cerevisiae deletion strains, locus YOR061W, strain CKA2, hits give low values 1.01 | S. cerevisiae deletion strains, locus YOR069W, strain VPS5, hits give low values 1 | S. cerevisiae deletion strains, locus YOR136W, strain idh2, hits give low values 1.01 | S. cerevisiae deletion strains, locus YOR144C, strain elg1, hits give low values 1.01 | S. cerevisiae deletion strains, locus YOR184W, strain ser1, hits give low values 1.03 | S. cerevisiae deletion strains, locus YOR316C, strain cot1, hits give low values 1 | S. cerevisiae deletion strains, locus YPL055C, strain LGE1, hits give low values 0.987 | S. cerevisiae deletion strains, locus YPL241C, strain CIN2, hits give low values 0.998 | S. cerevisiae deletion strains, locus YPR119W, strain clb2, hits give low values 1 | S. cerevisiae deletion strains, locus YPR141C, strain kar3, hits give low values 1 | S. cerevisiae deletion strains, locus YPR163C, strain tif3, hits give low values 1.02 | S. cerevisiae deletion strains, locus YPR167C, strain met16, hits give low values 1.01 | S. cerevisiae deletion strains, strain wtn01, hits give low values 1 | S. cerevisiae strains, strain wild type, hits give low values 0.987

Source: PubChem BioAssay AID1159580 (chemical genetic matrix, 2015)
